High-throughput results: PubChem, Sanford-Burnham Center for Chemical Genomics
CRFBP-R2 agonist: agonists of human CRF-binding protein/CRF-R2 receptor complex; HEK293 CRF-R2/CRF-BP, calcium dye fluorescence (FLIPR); percent of saturating CRF peptide response; activation, % at 13.2 µM; 350,000 compounds, 0.46% hits; AID 588473;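 active means activation of at least 50%, plus an integration ratio under a set limit after plate pattern correction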;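 further: plate controls were neutral control wells without compound for no effect and CRF at EC100 for full effect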
CRFBP-R2 block: blocks CRF-induced signaling of the CRF-BP/CRF-R2 complex | inhibition, % at 11.8 µM | HEK293 CRF-R2/CRF-BP, CRF-induced calcium fluorescence | 350,000 compounds, 0.59% hits;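 active means inhibition of the ligand-induced calcium signal above about 50% at the single tested concentration, limit read from the data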
FAS TE block: FAS thioesterase (human) inhibition; 360,000 compounds, 0.67% hits; AID 602261; P49327; recombinant FAS-TE, OMFH fluorogenic substrate, fluorescence endpoint; inhibition, % at 15 µM;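 active means compounds whose normalised, plate-corrected inhibition of enzyme fluorescence in the single-dose primary screen is 50% or more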;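 further: 0% = DMSO with enzyme and 100% = substrate without enzyme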
Target sequence (P49327 whole entry, looked up): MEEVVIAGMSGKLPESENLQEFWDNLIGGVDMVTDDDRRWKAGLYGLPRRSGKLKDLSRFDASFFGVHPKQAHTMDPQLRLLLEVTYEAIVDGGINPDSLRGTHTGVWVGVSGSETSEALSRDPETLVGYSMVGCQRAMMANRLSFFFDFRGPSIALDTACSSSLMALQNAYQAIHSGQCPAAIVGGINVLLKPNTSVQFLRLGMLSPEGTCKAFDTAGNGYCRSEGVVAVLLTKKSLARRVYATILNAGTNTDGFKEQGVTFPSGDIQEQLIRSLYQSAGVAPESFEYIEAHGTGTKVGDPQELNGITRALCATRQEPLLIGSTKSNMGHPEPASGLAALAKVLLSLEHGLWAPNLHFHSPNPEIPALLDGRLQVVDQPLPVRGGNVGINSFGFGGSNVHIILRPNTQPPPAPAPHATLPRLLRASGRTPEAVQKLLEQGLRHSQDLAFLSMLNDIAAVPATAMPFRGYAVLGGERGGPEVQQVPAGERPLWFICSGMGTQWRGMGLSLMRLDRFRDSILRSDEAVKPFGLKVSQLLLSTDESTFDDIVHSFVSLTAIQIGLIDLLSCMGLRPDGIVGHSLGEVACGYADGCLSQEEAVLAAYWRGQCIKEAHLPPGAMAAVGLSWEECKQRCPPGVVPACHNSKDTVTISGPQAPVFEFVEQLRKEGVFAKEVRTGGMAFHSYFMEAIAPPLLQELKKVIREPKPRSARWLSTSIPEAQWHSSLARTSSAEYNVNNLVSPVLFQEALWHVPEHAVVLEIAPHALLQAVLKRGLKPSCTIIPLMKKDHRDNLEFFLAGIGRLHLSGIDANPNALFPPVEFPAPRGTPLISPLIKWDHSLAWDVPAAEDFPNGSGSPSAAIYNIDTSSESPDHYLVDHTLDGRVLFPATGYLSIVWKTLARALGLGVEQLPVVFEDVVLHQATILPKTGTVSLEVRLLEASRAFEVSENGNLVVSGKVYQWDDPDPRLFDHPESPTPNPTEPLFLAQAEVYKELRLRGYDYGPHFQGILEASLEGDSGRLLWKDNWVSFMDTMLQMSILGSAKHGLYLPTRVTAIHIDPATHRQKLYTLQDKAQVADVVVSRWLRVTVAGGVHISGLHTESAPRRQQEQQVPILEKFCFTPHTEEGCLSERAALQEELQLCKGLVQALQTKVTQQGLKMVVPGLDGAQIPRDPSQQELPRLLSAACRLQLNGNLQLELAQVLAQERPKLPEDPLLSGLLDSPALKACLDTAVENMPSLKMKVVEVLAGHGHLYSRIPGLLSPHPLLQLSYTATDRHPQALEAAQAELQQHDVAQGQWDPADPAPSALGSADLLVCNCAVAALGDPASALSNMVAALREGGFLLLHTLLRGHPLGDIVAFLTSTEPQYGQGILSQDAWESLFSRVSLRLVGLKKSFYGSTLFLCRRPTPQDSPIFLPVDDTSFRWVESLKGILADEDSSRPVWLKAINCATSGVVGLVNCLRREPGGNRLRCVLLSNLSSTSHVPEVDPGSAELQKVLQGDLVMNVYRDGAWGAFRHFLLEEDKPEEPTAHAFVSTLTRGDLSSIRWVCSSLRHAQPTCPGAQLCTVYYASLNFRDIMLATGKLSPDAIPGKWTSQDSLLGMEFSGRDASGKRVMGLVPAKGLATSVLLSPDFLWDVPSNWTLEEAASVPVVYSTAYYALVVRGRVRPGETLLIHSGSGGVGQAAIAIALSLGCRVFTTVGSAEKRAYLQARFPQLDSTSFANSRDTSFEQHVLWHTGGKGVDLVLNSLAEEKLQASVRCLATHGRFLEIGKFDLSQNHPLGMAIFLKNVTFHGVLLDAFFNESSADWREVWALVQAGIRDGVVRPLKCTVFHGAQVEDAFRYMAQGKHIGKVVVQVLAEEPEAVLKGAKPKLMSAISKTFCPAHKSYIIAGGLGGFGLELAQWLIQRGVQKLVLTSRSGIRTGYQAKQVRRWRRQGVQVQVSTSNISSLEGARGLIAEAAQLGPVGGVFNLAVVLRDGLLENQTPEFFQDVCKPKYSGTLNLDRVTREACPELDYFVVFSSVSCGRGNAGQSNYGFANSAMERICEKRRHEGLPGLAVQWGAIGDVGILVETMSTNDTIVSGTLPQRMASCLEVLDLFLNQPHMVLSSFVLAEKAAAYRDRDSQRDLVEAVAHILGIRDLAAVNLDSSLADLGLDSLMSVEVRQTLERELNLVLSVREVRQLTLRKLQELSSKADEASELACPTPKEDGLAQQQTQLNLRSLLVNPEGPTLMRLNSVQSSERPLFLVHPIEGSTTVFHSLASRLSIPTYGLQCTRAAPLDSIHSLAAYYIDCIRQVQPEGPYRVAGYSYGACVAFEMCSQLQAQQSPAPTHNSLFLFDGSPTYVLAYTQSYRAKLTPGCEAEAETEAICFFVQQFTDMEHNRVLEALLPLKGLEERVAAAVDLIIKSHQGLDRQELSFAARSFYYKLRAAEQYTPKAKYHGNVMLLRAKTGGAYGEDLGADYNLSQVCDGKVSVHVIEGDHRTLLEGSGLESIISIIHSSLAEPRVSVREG
H9c2 protect: protects H9c2 cardiomyocytes from peroxide injury | H2O2 injury protection, ATPLite, 2 h | protection from H2O2 cell death, % at 20 µM | 360,000 compounds, 0.63% hits;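 active means compounds giving at least 50% protection of heart cells from peroxide-induced death in the single-dose screen, raw or plate-pattern-corrected value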;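 further: 0% = DMSO wells with peroxide and 100% = DMSO wells without peroxide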
PfGluPho inh: PfG6PD (Plasmodium falciparum) enzyme inhibition; PfGluPho enzyme, NADPH resazurin-diaphorase fluorescence; inhibition, % at 20 µM; 350,000 compounds, 0.78% hits; AID 504690;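 active means inhibition reaching at least a set limit at 20 µM in the primary screen, cut at about 59% in these data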;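 further: 0% = DMSO wells with substrate and 100% = DMSO wells lacking glucose-6-phosphate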
aDG glyco act: increases alpha dystroglycan glycosylation; Pro5-aDG cells, alpha-DG glycosylation AlphaScreen (IIH6); 0% Pro5, 100% B10-LARGE cell signal; activation, % at 10 µM; 360,000 compounds, 0.22% hits; AID 624168;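 active means activation of at least 8% versus controls, or a plate z-score of at least 8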;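 further: Pro5 are CHO cells carrying HIG-tagged alpha-DG that lacks glycosylation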
Starred values were filed as active, the others as inactive; x = no result shown. Only some compounds are listed: those with a hit (about 3.2% of all), similar ones and a draw of the others.

SMILES | CRFBP-R2 agonist | CRFBP-R2 block | FAS TE block | H9c2 protect | PfGluPho inh | aDG glyco act
COc1ccccc1-c1cc(NC=O)c2ncc(-c3cccc(C(C)=O)c3)n2c1 | x | x | 12.8 | 60.0* | x | -0.4
CC(=O)Nc1ccc(C=NNc2ccc([N+](=O)[O-])cc2S(=O)(=O)Nc2ccccc2C(=O)O)cc1 | 2.4 | 5.2 | 41.7 | 9.6 | -22.7 | -0.3
CC(CNC(=O)c1ccc(NC2=NC3CS(=O)(=O)CC3S2)cc1)c1ccccc1 (stereo unspecified) | 50.3* | -122.2 | -7.6 | 3.3 | 5.2 | -0.1
Cc1ccccc1-c1n[nH]c(=S)n1/N=C/c1c(C)nn(-c2ccccc2)c1C | -0.6 | 71.3* | -3.4 | -7.2 | 31.6 | 0.4
O=C(CSc1ncccn1)Nc1ccc2c(c1)CCC2 | -1.5 | -8.6 | -1.9 | 7.7 | 14.8 | 0.0
COc1ccc(C(=O)Nc2nnc(S(=O)(=O)N3CCC(C)CC3)s2)cc1OC | 0.7 | 3.8 | -0.7 | 0.5 | -12.3 | -0.1
CC#CCN1c2ccccc2[C@]23C[C@@H](C(=O)OC)N(C(=O)OCC)C2=NC(C(=O)OC)=C(C(=O)OC)[C@H]13 | 0.8 | -2.6 | -8.0 | 6.3 | -14.7 | -0.2
COc1c2c(c(CCC(=O)O)c3c1C=CC(C)(C)O3)OC(C)(C)C=C2 | 0.7 | -7.4 | -3.7 | -1.5 | 2.7 | -0.1
S=C(NN=C(c1ccccc1)c1ccccn1)N(Cc1ccccn1)Cc1ccccn1 | -3.5 | -1.5 | 2.7 | 34.4 | 47.0 | 3.4
CCN1CCN(c2c(/C=C3\SC(=S)N(Cc4ccco4)C3=O)c(C)c(C#N)c(=O)n2C)CC1 | 90.1* | -95.4 | -53.2 | -1.0 | 30.6 | 0.2
COC(=O)c1cc2sc(Cl)cc2n1CC(=O)Nc1ccc(OC)c(OC)c1OC | 54.5* | -51.3 | 7.8 | 2.8 | -42.1 | -0.2
CN(CC(=O)Nc1ccccc1C(=O)NC1CC1)Cc1cccs1 | 0.4 | -6.3 | -2.5 | -1.2 | 6.5 | 0.1
O=C(Nc1ccc(Cl)c(Cl)c1)c1ccc(Cl)c(Cl)c1 | 2.4 | -4.1 | 11.8 | -17.3 | 5.6 | 0.7
COc1ccc2[nH]c(=O)c(CN(C(=O)c3cccnc3)c3ccccc3)cc2c1 | 0.2 | -65.4 | -0.9 | 2.1 | -11.0 | -0.2
CCN(CC)c1ccc(C=O)c(OC)c1 | -1.4 | -0.8 | -0.6 | 1.1 | 5.8 | 0.1
CCCN1C(=O)c2ccccc2NC1c1ccc(OC)c(CSc2ccccn2)c1 (stereo unspecified) | -1.8 | 50.5* | 17.3 | 1.3 | -4.6 | 0.8
Cc1n[nH]c(C)c1N1C(=O)c2cccc3c(N4CCCCCC4)ccc(c23)C1=O | 399.5* | -375.4 | -185.2 | -19.5 | -10.3 | 1.2
CCNC(=O)n1cc(-n2cncn2)c(-c2ccc(Cl)cc2)n1 | -0.7 | 15.6 | -3.9 | 2.6 | 5.8 | -0.2
NNC(=O)c1cc2ccccc2cc1O | 1.4 | 17.6 | -10.8 | 64.8* | 7.3 | -0.2
CCc1ccc(NC(=O)CSc2nc(CSc3ccc(C)cc3)cc(=O)[nH]2)cc1 | -1.3 | 10.3 | 2.9 | -2.8 | -23.5 | 0.1
CC1OC(OC2C(CO)OC(OCC3OC(OC(=O)[C@@]45CCC(C)(C)C[C@@H]4C4=CC[C@@H]6[C@@]7(C)CCC(OC8OCC(O)C(O)C8OC8OC(C)C(O)C(O)C8O)[C@@](C)(CO)C7CC[C@@]6(C)[C@]4(C)CC5)C(O)C(O)C3O)C(O)C2O)C(O)C(O)C1O (stereo partly specified) | 2.2 | 12.3 | -1.0 | 19.4 | -19.3 | 0.2
O=[N+]([O-])c1ccc(O)c(/C=N/NC(=S)Nc2ccc(Cl)cc2Cl)c1 | 3.1 | 4.0 | 41.5 | -16.7 | -12.4 | -0.3
COc1cccc(NC(=O)CNc2cc(S(=O)(=O)N3CCOCC3)ccc2N2CCCC2)c1 | -0.1 | 2.6 | 14.8 | 2.4 | 7.0 | -0.2
OC(CN1C2=NCCN2c2ccccc21)c1ccc2c(c1)OCO2 (stereo unspecified) | 3.1 | 51.8* | -10.6 | 33.1 | -18.3 | -0.1
O=C(OCC(=O)N1CCC(c2ccccc2)=N1)c1ccc([N+](=O)[O-])s1 | 9.8 | -6.3 | 18.5 | -11.2 | 6.5 | 0.5
SMILES | CRFBP-R2 agonist | CRFBP-R2 block | FAS TE block | H9c2 protect | PfGluPho inh | aDG glyco act
COc1ccc(Nc2ccccc2)c(C)c1 | 0.1 | 50.3* | 6.7 | -1.7 | 4.3 | 0.2
CN(C)S(=O)(=O)n1cc(/C=C(\NC(=O)c2ccccc2)C(=O)N2CCOCC2)c2ccccc21 | -1.2 | -22.3 | 25.2 | 2.4 | 9.4 | -0.2
O=C(CSc1nc2ccccc2c(=O)[nH]1)c1ccc(O)cc1O | 0.5 | 0.2 | -4.9 | 67.2* | -3.7 | -0.6
COc1ccc(-n2c(C)cc(/C=C3\SC(=S)N(Cc4ccco4)C3=O)c2C)cc1 | 24.9 | -40.6 | 10.4 | -8.6 | 14.3 | -0.3
CCN(CC)C(=S)Sc1c(-c2ccccc2)c2cc(Cl)ccc2[nH]c1=O | 70.7* | -11.7 | 12.2 | 33.0 | 45.6 | 0.5
CCOc1cc(N2CCOCC2)c(OCC)cc1NC(=O)c1nn(CC)c(=O)c2ccccc12 | 0.2 | 8.2 | 21.0 | 53.9* | 41.0 | -0.6
Cc1ccc(CN2CCN(C3CCOCC3)CC2CCO)cc1 (stereo unspecified) | 1.0 | 79.9* | -3.2 | 2.4 | -8.6 | 0.2
Clc1ccc(C2=CSC3=NCCN23)c(Cl)c1 | -0.2 | -1.6 | -142.2 | 2.6 | 16.0 | 0.0
COc1ccc(-n2c(O)c(/C=N/Nc3nc(C)cc(C)n3)c3ccccc3c2=O)cc1OC | 1.3 | -0.5 | 3.0 | 62.0* | 37.9 | 0.1
Cc1c(C)c2ccc(OC(C)C(=O)NCCCN3CCOCC3)c(C)c2oc1=O (stereo unspecified) | -0.4 | 12.7 | -3.8 | -0.9 | 10.1 | -0.4
Cc1cc(C)cc(CSc2ccc(S(=O)(=O)N3CCCC3)cn2)c1 | 3.0 | 8.8 | 26.7 | -15.6 | 16.0 | 0.3
COc1cc(/C=N/NC(=O)NC23CC4CC(CC(C4)C2)C3)ccc1OCC(N)=O | 0.2 | -8.5 | 4.0 | 62.4* | 6.8 | -0.2
O=C(COC(=O)c1cc2ccccc2cc1O)NC1CCCCC1 | -0.8 | 87.3* | 0.3 | -15.0 | -10.7 | 0.1
O=C(OCC(=O)N1CCN(c2ccccc2)CC1)c1ccccn1 | 0.7 | 53.1* | -10.5 | -4.6 | -14.5 | -0.1
COc1ccc(CCN(Cc2nc3ccccc3c(=O)[nH]2)C(=O)c2ccco2)cc1 | -0.9 | 0.8 | -6.6 | 24.0 | -11.5 | 0.2
COc1cc(C=C2C(=O)c3ccccc3C2=O)cc(OC)c1 | 0.0 | -7.3 | -1.2 | -1.6 | 12.1 | 1.8
O=C(CSc1nc2ccccc2c(=O)[nH]1)c1ccc(O)c(O)c1 | -0.4 | -7.4 | -5.0 | 57.7* | -9.4 | -0.1
Cc1ncc(CO)c2cc(C(=O)Nc3ccccc3Cl)c(=Nc3cccc(C(N)=O)c3)oc12 | -0.2 | 22.0 | -5.2 | 61.3* | 10.5 | -0.2
Cc1cc[n+](C2=C([O-])c3ccccc3C(=O)/C2=N\S(=O)(=O)c2cccs2)cc1C | -3.0 | -8.7 | -8.9 | -5.5 | 13.4 | -0.1
Cc1ccc(N(C(=O)c2snc(C(N)=O)c2N)C(C(=O)NC2CCCC2)c2ccncc2)cc1 (stereo unspecified) | -1.4 | -2.4 | 1.4 | 4.5 | -5.9 | 0.0
CC(C)(C)OC(=O)C[C@H]1C/C=C\C[C@@H](CC(=O)N(CCO)Cc2ccccc2)C(=O)N[C@H](Cc2c[nH]c3ccccc23)COC1=O | -0.5 | 8.3 | -2.9 | 15.2 | 10.7 | -0.3
